The list is not random: actives were taken first. Their share in the collection is about 5.3%.
Tau fibril ThT: qHTS for Inhibitors of Tau Fibril Formation, Thioflavin T Binding. recombinant tau K18 P301L, heparin-induced fibrillization, ThT fluorescence. Potency, µM (titrated, usually from 57.4 µM), usual class: inhibitors. hit rate 2.1% among 270,000. AID 1460, 2008; also: nearly all actives have a fitted effect of over 55% in size
Target sequence (P10636 561-689 P618L limits assumed): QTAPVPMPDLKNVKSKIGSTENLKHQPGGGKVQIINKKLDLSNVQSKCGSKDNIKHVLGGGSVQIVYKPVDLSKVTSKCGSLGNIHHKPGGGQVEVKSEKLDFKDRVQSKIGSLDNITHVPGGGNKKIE
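K18 P301L tau (15 uM + 0.24 uM Alexa 594-tagged), heparin 20 uM, NaOAc pH 7, 6 h 37 C; ThT 30 uM, 1 h RT, ex 450/em 510 nm.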
Sfp PPTase inh: qHTS Assay for Inhibitors of Bacillus subtilis Sfp phosphopantetheinyl transferase (PPTase). 4'-phosphopantetheinyl transferase ffp (Bacillus subtilis), Q9F4F7. Biochemical Sfp PPTase activity, qHTS. Potency, µM, usual class: inhibitors. hit rate 3.5% among 310,000. AID 1490, 2009;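 also: the enzyme is Sfp with the accession as filed and its product quenches rhodamine fluorescence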
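With Hepes-Na pH 7.6 buffer containing 10 mM MgCl2, Sfp (15 nM) modified BHQ-2-YbbR (12.5 uM) using rhodamine-CoA (5 uM). Two reads 30 minutes apart at 525/598 nm yielded each well's rate.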
Tau FP inhib: qHTS for Inhibitors of Tau Fibril Formation, Fluorescence Polarization; K18 P301L tau heparin fibrillization, Alexa594 FP, 6 h; hit rate 0.39% among 280,000; Potency, µM (top dose mostly 57.7 µM), most hits filed as inhibitors; also: nearly all actives have a fitted effect of over 55% in size
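Read-out: fluorescence polarization of Alexa 594-labeled tau (0.24 uM), 555 nm excitation, 632 nm emission. Mixtures held 15 uM unlabeled K18 P301L, compound and 20 uM heparin, pH 7 acetate buffer, incubated 6 hr at 37 C.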
Tau fluor cs: Counterscreen qHTS for Inhibitors of Tau Fibril Formation, Fluorescence Polarization; tau K18 P301L (four-repeat tau fragment) Alexa594 fluorescence, heparin fibrillization; hit rate 0.93% among 280,000; Potency, µM (top dose mostly 57.7 µM); also: nearly all actives have a fitted effect of over 55% in size
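Human K18 P301L tau (15 uM unlabeled plus 0.24 uM Alexa 594-labeled, final) in 100 mM sodium acetate pH 7 was mixed with compound and 20 uM heparin and incubated 6 hr at 37 C.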
Coupling enz: qHTS Assay for Inhibitors of Fructose-1,6-bisphosphate Aldolase from Giardia Lamblia: Coupling assay counterscreen; AID 2472, 2010; coupling enzyme system counterscreen, AmpLite Red fluorescence; hit rate 0.67% among 290,000; activity change, negative = inhibition, % at 58.2 µM, hits read low; in the data active = activity change below about -30%
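Compounds tested against the coupling enzymes alone at 57.5 uM final; readout was AmpLite Red fluorescence (525/598 nm) after 20 min at RT.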
JMJD2E inh: qHTS Assay for Inhibitors of Human Jumonji Domain Containing 2E (JMJD2E); JMJD2E catalytic domain, FDH-coupled NADH fluorescence (FDH is formaldehyde dehydrogenase); hit rate 1.6% among 230,000; Potency, µM (series often up to 57.1 µM), most hits filed as inhibitors; AID 2147, 2009; active = well fitted inhibition curve with a large enough effect, not every such curve was filed as active; inconclusive = small, poorly fitted or top-dose-only effect, or another doubt; inactive = no such curve, though single readings can be large or run the other way; also: nearly all actives have a fitted effect of over 50% in size
Target sequence (B2RXH2 1-337 limits assumed): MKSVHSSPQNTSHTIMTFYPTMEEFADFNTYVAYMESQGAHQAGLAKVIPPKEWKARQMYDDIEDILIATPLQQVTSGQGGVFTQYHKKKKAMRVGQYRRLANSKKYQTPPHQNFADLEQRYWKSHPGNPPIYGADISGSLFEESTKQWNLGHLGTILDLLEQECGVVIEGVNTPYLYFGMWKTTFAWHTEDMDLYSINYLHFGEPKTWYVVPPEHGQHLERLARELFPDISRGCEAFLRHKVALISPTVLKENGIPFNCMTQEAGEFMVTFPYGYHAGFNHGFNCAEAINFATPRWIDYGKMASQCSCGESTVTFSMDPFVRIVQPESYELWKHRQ
A number is an active result; n = inactive; u = inconclusive; x = not tested or not shown; ! = repeats disagree; [ ] = remark or other dose. Unless noted, calls follow the shape of the dose curve; as a rule, active = well fitted curve in the direction sought with a large enough effect; inconclusive = small, poorly fitted or top-dose-only effect, or another doubt; inactive = no such curve, though single readings can be large; an effect the other way counts as inactive or inconclusive.

SMILES	Tau fibril ThT	Sfp PPTase inh	Tau FP inhib	Tau fluor cs	Coupling enz	JMJD2E inh
COc1ccc(C(C[N+](=O)[O-])c2c(C)cc3ccccn23)cc1 (stereo unspecified)	u	n	n	n	n	u
Cc1ccc(-c2nnc(SCC(=O)NC3CCCC3)nc2-c2ccc(C)cc2)cc1	u	x	n	n	x	x
CCC(C)(C)n1nnnc1C(c1ccc(C)cc1)N1CCN(C(=O)c2ccco2)CC1 (stereo unspecified)	n	n	n	n	n	n
Cc1occc1-c1nnc(SCC(=O)c2ccc(Cl)cc2)n1C	u	n	n	n	n	n
CCOC(=O)C1CCN(c2nc(C)cc(C)c2C#N)CC1	n	n	n	n	n	u
NS(=O)(=O)c1ccc(Nc2ccc3cc(S(=O)(=O)N4CCCCC4)ccc3n2)cc1	x	n	x	x	x	x
COCCCn1c(=S)[nH]c2c(sc3ccccc32)c1=O	n	79µM	n	n	n	u
COc1ccc2nc(N3CCC(O)CC3)c(C#N)cc2c1	n	n	n	n	-34	u
Cc1ccc(C(=O)NC2(C(F)(F)F)N=C3SCCN3C2=O)cc1 (stereo unspecified)	n	n	n	n	n	n
Cc1ccc(CNC(=O)Nc2cccs2)cc1	n	18µM	n	n	n	n
COc1cc(C2c3c(oc4ccc(F)cc4c3=O)C(=O)N2Cc2ccc3c(c2)OCO3)ccc1O (stereo unspecified)	n	x	n	n	x	x
O=C(Nc1cccc(S(=O)(=O)NC2=NCCCCC2)c1)c1cc(-c2ccco2)nc2ccccc12	u	5µM	n	n	n	u
CCOc1ccc(N=Nc2c(=O)[nH]n3c(C)cc(C)nc23)cc1	13µM	n	n	n	n	n
Nc1ccc(N2C(=O)c3ccccc3C2=O)c(Cl)c1	n	x	n	n	x	n
CCCOc1ccc(NC(=O)CC2C(=O)N(CC)C(=S)N2CCCN2CCN(Cc3ccccc3)CC2)cc1 (stereo unspecified)	u	n	n	u	n	n
O=C(NNC(=O)c1cc(-c2ccco2)nc2ccccc12)c1ccccc1	n	20µM	n	n	n	u
O=C(NNc1nc(-c2ccccc2)cs1)c1cccs1	u	u	n	n	n	u
C=CCn1c(O)c(C2=c3ccccc3=NC2=O)c2ccccc21	x	45µM	x	x	n	x
COc1ccc(N/N=C(/N=Nc2nc(C)cc(=O)[nH]2)c2ccccc2)cc1	4.47µM	n	n	u	n	14.1µM
Cc1ccc(Cn2nnc3c(=O)n(CC(=O)NCc4ccco4)cnc32)cc1	n	n	n	n	n	n
Cc1ccc(C(=O)NN2C(=O)/C(=C/c3cccn3C)SC2=S)cc1	5.01µM	20µM	n	u	n	n
COc1cc(/C=C2/C(=O)NN(c3ccc(Cl)cc3)C2=O)cc(Br)c1O	x	n	x	x	n	x
CC(C)CCNC(=O)Nc1ccc2c(c1)N(C)C(=O)CS2	n	n	n	n	n	n
S=C(NCCCN1CCOCC1)Nc1ccc(-c2nc3ccccc3[nH]2)cc1	n	35µM	n	n	n	u
COC(=O)c1c(NC(=O)c2ccc(S(=O)(=O)N3CCCCC3)cc2)sc2c1CCN(C)C2	n	x	n	n	x	x
Cc1sc(NC(=O)c2ccco2)c(C(=O)c2ccc(Cl)cc2)c1C	u	39.8µM	n	n	n	n
COc1ccccc1NC(C)C(=O)N/N=C/c1ccccc1OCc1cccc(Br)c1 (stereo unspecified)	u	n	n	n	n	n
Cn1c(=O)c2c(SCc3cccnc3)nc(CC(C)(C)C)nc2n(C)c1=O	u	56.2µM	n	n	n	n
CNC(=S)N/N=C(\C)c1ccc2c(c1)OCCO2	n	50.1µM	n	n	n	n

Assay outcomes as filed in PubChem BioAssay.
